Assay [1] in a line: qHTS assay to identify small molecule agonists of the vitamin D receptor (VDR) signaling pathway - cell viability counter screen (AID 743224). Note: nearly all actives have a fitted effect of over 50% in size. Note: potency is the fitted concentration of half-maximal effect. The procedure, abridged:
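Plated VDR-bla cells (4 h, 37C) received compound, incubated 16 h, then LiveBLAzer substrate 2 h RT; CellTiter-Glo added afterwards, luminescence read at 30 min.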
(Quantitative high-throughput screening tests each substance at several concentrations.)

A short description of assay [2]: qHTS assay to identify small molecule antagonists of the vitamin D receptor (VDR) signaling pathway - cell viability counter screen (AID 743225). Note: nearly all actives have a fitted effect of over 50% in size. Note: potency is the fitted concentration of half-maximal effect. Put shortly: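 VDR-bla HEK 293T cells, 4 h pre-incubation at 37C, then compound plus 1-alpha,25-dihydroxyvitamin D3 (3 nM final) for 16 h. After the beta-lactamase FRET read, CellTiter-Glo was added to the same wells; luminescence after 30 min at room temperature.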

The nature of assay [3]: qHTS assay to identify small molecule agonists of the NFkB signaling pathway (AID 1159509; active = well fitted curve in the direction sought with a large enough effect in the signal ratio in the repeat runs, not every such curve was filed as active; the % refers to the signal ratio). Put shortly: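 NFkB-bla ME-180 cells carry a beta-lactamase reporter under an NF-kB response element. They were plated overnight, then exposed to compounds for 5 h at 37 C. Read-out is LiveBLAzer FRET after 1.5 hr at room temperature (405 nm excitation; 460/530 nm emission).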
The nature of assay [4]: qHTS assay to identify small molecule agonists of the NFkB signaling pathway - cell viability counter screen (AID 1159515; calls by dose curve; note: nearly all actives have a fitted effect of over 55% in size). Put shortly: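 Using the same wells as the NFkB reporter read, ME-180 NFkB-bla cells given compounds for 5 hr were assessed for viability via CellTiter-Glo, with luminescence taken after a 30 min room-temperature incubation.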
The nature of assay [5]: qHTS assay to identify small molecule antagonists of the retinoid-related orphan receptor gamma (ROR-gamma) signaling pathway - cell viability counter screen (AID 1159520). Note: nearly all actives have a fitted effect of over 50% in size. The procedure, abridged:
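Tet-on ROR gamma CHO cells (1,000/well) were plated 4 hr, given compounds in DMSO for 2 hr at 37 C, then induced with 1 uM final doxycycline for 16 hr. Viability was read as ATP by CellTiter-Glo luminescence after 30 min.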

The target in assay [6] is Nuclear receptor ROR-gamma (Homo sapiens) (UniProt P51449). Nature of the assay: qHTS assay to identify small molecule antagonists of the retinoid-related orphan receptor gamma (ROR-gamma) signaling pathway (AID 1159521; note: nearly all actives have a fitted effect of over 50% in size; note: potency is the fitted concentration of half-maximal effect). Put shortly:
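Tet-on RORγ CHO cells carrying a ROR response element–luciferase reporter were pretreated with compounds for 2 h, then induced with 1 uM (final) doxycycline hyclate for 16 h at 37 C. Antagonism was read as decreased ONE-Glo luminescence.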

Assay [7] can be described thus: qHTS assay to identify small molecule agonists of the AP-1 signaling pathway - cell viability counter screen (AID 1159525; calls by dose curve; note: nearly all actives have a fitted effect of over 55% in size). Put shortly: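 ME-180 AP-1-bla, 2500 cells/well, Opti-MEM + 0.5% dialyzed FBS; overnight 37 °C; cpd 15-pt titration, 5 h 37 °C; CellTiter-Glo 30 min RT; luminescence read; normalised to TOAB and DMSO controls.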
Assay [8] in a line: qHTS assay to identify small molecule agonists of the AP-1 signaling pathway (AID 1159526; calls by dose curve).
Assay [9] concerns the target Retinoic acid receptor RXR-alpha (Homo sapiens) (UniProt P19793). Description: qHTS assay to identify small molecule agonists of the RXR signaling pathway (AID 1159527; calls by dose curve; note: nearly all actives have a fitted effect of over 35% in size). Put shortly:
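GeneBLAzer RXR-alpha-UAS-bla HEK 293T cells in medium with 2% charcoal-stripped FBS, pre-incubated 5 hr at 37 C, then exposed to compounds 16 hr. Beta-lactamase reporter read by FRET substrate, 2 hr room temperature, 460/530 nm emission.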

Assay [10] in a line: qHTS assay to identify small molecule agonists of the RXR signaling pathway - cell viability counter screen (AID 1159529). Note: nearly all actives have a fitted effect of over 50% in size. Put shortly: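 RXR-alpha-UAS-bla HEK 293T cells in medium with 2% charcoal-stripped FBS were preincubated 5 hr, then exposed to compounds for 16 hr at 37 C. Viability was read as CellTiter-Glo luminescence after 30 min at room temperature.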
The nature of assay [11]: qHTS assay to identify small molecule antagonists of the retinoid acid receptor (RAR) signaling pathway - cell viability counter screen (AID 1159551). Note: nearly all actives have a fitted effect of over 35% in size. Put shortly: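 Retinol-stimulated (1 uM final) C3RL4 cells, compound 6 h, 37 C; readout CellTiter-Glo luminescence (ATP) after 30 min RT incubation.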
Assay [12] is described as follows: qHTS assay to identify small molecule antagonists of the retinoic acid receptor (RAR) signaling pathway (AID 1159552; note: nearly all actives have a fitted effect of over 50% in size). The procedure, abridged: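 RARE-luc C3RL4 cells; cpds + 1 uM (final) retinol, 6 hr, 37 C/5% CO2; luciferase reagent, 30 min RT, luminescence readout. Inhibitors of retinol-driven signal scored.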
Assay [13] can be described thus: qHTS assay to identify small molecule agonists of the retinoic acid receptor (RAR) signaling pathway (AID 1159553). The note with it: C3RL4 RARE luciferase reporter, agonist, 6 h; activation: at 73.3 µM (top of the series). Put shortly: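 Reporter readout comes from luciferase under RARE control in C3RL4 cells; compound exposure lasts 6 hr at 37 C in 5% CO2, and luminescence is recorded following a 30 min room-temperature incubation with reagent.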

Assay [14] in a line: qHTS assay to identify small molecule agonists of the endoplasmic reticulum stress response signaling pathway - cell viability counter screen (AID 1159517; calls by dose curve). Put shortly:
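CellTiter-Glo was added to wells already read for beta-lactamase FRET, and luminescence was recorded 30 min later. Cells: ESRE-bla HeLa, 1,500 per well, compound exposure 5 hr at 37 C.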

The nature of assay [15]: qHTS assay to identify small molecule antagonists of the estrogen related receptor (ERR) signaling pathway - cell viability counter screen (AID 1224818).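 Note: viability measured after 17.5 h of compound exposure.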 The procedure, abridged: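 After a 6 h pre-incubation, ERR cells were dosed by pin tool with compounds, positive/negative controls or DMSO alone. Following 17.5 h at 37 C and 30 min with CellTiter-Fluor, fluorescence was recorded.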

Assay [16] in a line: qHTS assay to identify small molecule antagonists of the estrogen related receptor (ERR) signaling pathway (AID 1224819). Put shortly: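 Luminescence readout (One-Glo, 30 min, RT) of ERR cell line after 18 h compound exposure at 37 C; cells seeded 2,000/well, pre-incubated 6 h, compounds pinned from DMSO stocks.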
Assay [17] in a line: qHTS assay to identify small molecule agonists of the estrogen related receptor (ERR) signaling pathway (AID 1224820). Put shortly: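 ERR reporter cell line (from NTP), 2,000 cells/well, incubated 6 h before compound addition, then 18 h at 37 C. Luminescence measured 30 min after One-Glo reagent at room temperature.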
Assay [18] has as its system estrogen-related receptor alpha (ERRalpha) with PGC-1alpha coactivator, human. Description: qHTS assay to identify small molecule antagonists of the estrogen related receptor signaling pathway with the pleiotropic PPARgamma coactivator (PGC) (AID 1224821; calls by dose curve). The procedure, abridged: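 PGC/ERR reporter cell line, plated 6 h before compound addition, then exposed 18 h at 37 °C. Luciferase activity read by luminescence 30 min after One-Glo addition; decrease indicates antagonism.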

Assay [19] is described as follows: qHTS assay to identify small molecule antagonists of the estrogen related receptor signaling pathway with the pleiotropic PPARgamma coactivator (PGC) cell viability counter screen (AID 1224822;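 note: viability read after 17.5 h compound exposure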). Put shortly:
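PGC/ERR cells were plated at 2,000 per well and allowed 6 h to settle before compound addition. Following 17.5 h at 37 C, CellTiter-Fluor reagent was added and fluorescence was read 30 min later.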

The values below come from PubChem BioAssay (Tox21).

Structures are written as SMILES. Results filed as inconclusive are left out. Activity calls are given as the source filed them. Unless noted, calls come from the whole dose curve; as a rule, active = well fitted curve in the direction sought with a large enough effect in the repeat runs; inconclusive = weak or mixed curves; inactive = no such curve, though single readings can be large; an effect the other way counts as inactive or inconclusive.

Sequence of Retinoic acid receptor RXR-alpha (Homo sapiens) (P19793 whole entry, looked up): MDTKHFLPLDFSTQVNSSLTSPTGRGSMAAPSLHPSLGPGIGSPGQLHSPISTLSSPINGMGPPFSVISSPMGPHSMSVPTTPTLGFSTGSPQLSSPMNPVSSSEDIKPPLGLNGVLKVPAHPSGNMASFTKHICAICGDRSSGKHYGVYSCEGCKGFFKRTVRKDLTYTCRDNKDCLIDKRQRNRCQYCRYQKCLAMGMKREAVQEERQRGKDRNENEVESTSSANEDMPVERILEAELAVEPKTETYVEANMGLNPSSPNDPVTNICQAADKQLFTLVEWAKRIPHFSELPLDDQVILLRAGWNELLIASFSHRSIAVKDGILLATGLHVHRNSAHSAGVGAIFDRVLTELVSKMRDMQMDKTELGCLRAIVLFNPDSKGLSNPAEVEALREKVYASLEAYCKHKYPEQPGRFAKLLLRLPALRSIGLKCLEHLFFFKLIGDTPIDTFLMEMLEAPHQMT

For `O=C(Cn1ccnc1[N+](=O)[O-])NCCO`, the Potency entry in assay [1], in assay [2], in assay [3], in assay [4], in assay [5] and in assay [6] was “inactive” each time. For the same compound, the Potency result in assay [7], in assay [8], in [9], in assay [10], in assay [11] and in [12] was “inactive” throughout. In [13], the Potency result was “inactive”.

For the compound `CCCCCCCCN`, the Potency result in assay [1], in [2], in [3], in assay [4], in [5] and in assay [7] was “inactive” each time. For the same compound, the Potency entry in assay [8], in [9], in assay [10], in [11], in [12] and in assay [13] was “inactive” throughout.

`Clc1cc(Cl)nc(Cl)n1`: the Potency result in [1], in assay [2], in assay [3], in [4], in assay [5] and in assay [6] was “inactive” throughout. The Potency entry in assay [7], in [8], in [9], in [10], in assay [11] and in assay [12] was “inactive” in each case. Moreover, the Potency result in assay [13] is “inactive”.

For `O=C1C(=O)c2ccccc2C(O)=C1C1CCC(c2ccc(Cl)cc2)CC1` (centres undefined), the Potency in assay [2] is 5.35 µM (active). Further, the Potency result in assay [3], in [4], in assay [14], in assay [7], in assay [10] and in assay [11] was “inactive” in each case.

`CC(C)(C)C(=O)C(=O)O`: the Potency result in assay [1], in assay [2], in assay [3], in assay [4], in assay [5] and in assay [6] was “inactive” each time. The Potency entry in [7], in [8], in assay [9], in assay [10], in assay [11] and in assay [12] was “inactive” each time. Also, the Potency entry in assay [13] was “inactive”.

Take `Oc1ccc(Cl)c2cccnc12`: the Potency in assay [1] was 0.376 µM (active). The Potency entry in assay [3], in [4], in [6], in assay [7], in assay [11] and in [12] was “inactive” throughout.

Take `O=C1c2ccccc2C(=O)c2c(O)c(O)cc(O)c21`: the Potency result in assay [1], in [2], in [3], in [4], in assay [14] and in assay [7] was “inactive” each time. Further, the Potency entry in [8], in assay [10] and in [13] was “inactive” in each case.

As for `CC(=O)c1ccc([N+](=O)[O-])cc1`, the Potency result in assay [1], in assay [2], in [3], in [4], in assay [5] and in assay [7] was “inactive” each time. Besides, the Potency entry in [8], in [10], in assay [11], in assay [12] and in assay [13] was “inactive” each time.

Take `O=[N+]([O-])c1ccc(O/N=C/c2cc(Br)c(O)c(Br)c2)c([N+](=O)[O-])c1`: the Potency result in assay [1], in assay [3], in [4], in [7] and in assay [11] was “inactive” throughout. For the same compound, the Potency in assay [6] was 6.82 µM (active).

Consider `CN1C(=O)c2ccccc2C1=O`, for which the Potency entry in assay [3], in assay [4], in assay [5], in [8], in assay [10] and in assay [11] was “inactive” each time. The Potency entry in assay [12] and in assay [13] was “inactive” each time. In addition, the compound was called inactive in [15], in assay [16], in assay [17], in assay [18] and in assay [19].

As for `CCC1NC(=O)c2cc(S(N)(=O)=O)c(Cl)cc2N1` (centres undefined), the Potency result in assay [1], in assay [2], in assay [3], in [4], in assay [5] and in assay [7] was “inactive” each time. Also, the Potency entry in assay [8], in assay [9], in assay [10] and in assay [11] was “inactive” throughout.

With `OC(CCN1CCCC1)(c1ccccc1)C1CCCCC1` (centres undefined), the Potency result in assay [1], in assay [2], in assay [3], in assay [4], in assay [5] and in assay [7] was “inactive” in each case. Moreover, the Potency result in assay [9], in assay [10], in assay [11] and in assay [13] was “inactive” each time.
